Experimental data as given in the supplement of paper PMC12494721.
Structures can show the parent of a compound that is named as a salt.

Assays:
Conditions in all cases: incubation time: 27 h, anaerobic, 37 °C;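 for the amine columns active = adjusted P below 0.05 in both replicates with a change the same way and a mean fold change under 0.8 or over 1.25; inactive = the rest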
[1] = tested on: Clostridium sporogenes DSM 1664; experiment: growth (OD595) fold change vs plate DMSO controls (fold change (ratio)); higher = more growth
In short: (§1)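 The reported measure is growth: the fold change against the median of DMSO controls on the plate. Absorbance at 595 nm from anaerobic 96-well mGAM cultures grown for 27 h at 37 °C was blank-subtracted, corrected for background with 20 µM compound solutions in water, and converted to OD with a calibration factor of 5. Fold changes above 1.5 appear as NA, and values are the mean of 2 biological replicates.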

Escherichia coli IAI1 [2] = experiment: as above
In short: as §1

[3] = tested on: Klebsiella aerogenes DSM 30053; experiment: as above
In short: as §1

[4] = tested on: Ruminococcus gnavus DSM 108212; experiment: as above
In short: as §1

[5] = tested on: Klebsiella aerogenes DSM 30053; experiment: fold change of Histamine concentration vs plate DMSO controls (fold change (ratio)); higher = more amine produced, active = hit call of the paper (significant change in both replicates, either direction)
In short: (§2)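 Amines were quantified by LC–triple-quadrupole MS in dynamic MRM mode against external calibration curves, with drift correction within each batch. The samples were whole anaerobic mGAM cultures of four gut bacterial strains, grown for 27 h at 37 °C in 80 µL wells and extracted with cold acetonitrile/methanol with 0.1% formic acid, then centrifuged. Values are reported as fold change over DMSO controls on the same plate. The mean of 2 biological replicates is given.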

[6] = tested on: Clostridium sporogenes DSM 1664; experiment: fold change of Tryptamine concentration vs plate DMSO controls (fold change (ratio)); higher = more amine produced, active = hit call of the paper (significant change in both replicates, either direction)
In short: as §2

[7] = tested on: Ruminococcus gnavus DSM 108212; experiment: as above
In short: as §2

Escherichia coli IAI1 [8] = experiment: fold change of Putrescine concentration vs plate DMSO controls (fold change (ratio)); higher = more amine produced, active = hit call of the paper (significant change in both replicates, either direction)
In short: as §2

[9] = tested on: Klebsiella aerogenes DSM 30053; experiment: as above
In short: as §2

Escherichia coli IAI1 [10] = experiment: fold change of Cadaverine concentration vs plate DMSO controls (fold change (ratio)); higher = more amine produced, active = hit call of the paper (significant change in both replicates, either direction)
In short: as §2

[11] = tested on: Klebsiella aerogenes DSM 30053; experiment: as above
In short: as §2

[12] = tested on: Ruminococcus gnavus DSM 108212; experiment: fold change of 2-Phenylethylamine concentration vs plate DMSO controls (fold change (ratio)); higher = more amine produced, active = hit call of the paper (significant change in both replicates, either direction)
In short: as §2

Structure (SMILES) | growth [1] | growth (Escherichia coli IAI1 [2]) | growth [3] | growth [4] | fold change of Histamine concentration [5] | fold change of Tryptamine concentration [6] | fold change of Tryptamine concentration [7] | fold change of Putrescine concentration (Escherichia coli IAI1 [8]) | fold change of Putrescine concentration [9] | fold change of Cadaverine concentration (Escherichia coli IAI1 [10]) | fold change of Cadaverine concentration [11] | fold change of 2-Phenylethylamine concentration [12]
C[C@H]1O[C@H](O[C@H]2[C@H](O)[C@@H](O)[C@@H](O[C@@H]([C@H](O)[C@@H](O)C=O)[C@H](O)CO)O[C@@H]2CO)[C@H](O)[C@@H](O)[C@@H]1N[C@H]1C=C(CO)[C@@H](O)[C@H](O)[C@H]1O [Acarbose] (20 µM) | 0.918 | 1.03 | 1.04 | 1.05 | 1.15 (inactive) | 1.02 (inactive) | 0.997 (inactive) | 0.948 (inactive) | 1.07 (inactive) | 1.12 (inactive) | 0.996 (inactive) | 0.978 (inactive)
CC=CC1=C(C(=O)O)N2C(=O)[C@@H](NC(=O)[C@H](N)c3ccc(O)cc3)[C@H]2SC1 [Cefprozil] (20 µM) | 0.404 | 1.01 | 0.983 | 0.5 | 1.06 (inactive) | 0.324 (active) | 0.637 (inactive) | 0.914 (inactive) | 1.02 (inactive) | 0.955 (inactive) | 1.02 (inactive) | 0.843 (inactive)
CC[C@@]1(O)C(=O)OCc2c1cc1n(c2=O)Cc2cc3c(CN(C)C)c(O)ccc3nc2-1 [Topotecan] (20 µM) | 1.08 | 1.03 | 0.991 | 0.99 | 1.1 (inactive) | 0.992 (inactive) | 0.998 (inactive) | 1.01 (inactive) | 0.994 (inactive) | 0.961 (inactive) | 1 (inactive) | 1.01 (inactive)
CC1CC(OC(=O)c2ccccc2O)CC(C)(C)C1 (stereo not drawn) [Homosalate] (20 µM) | 1.2 | 0.987 | 0.984 | 1.1 | 1.04 (inactive) | 0.994 (inactive) | 0.952 (inactive) | 1.23 (inactive) | 1 (inactive) | 1 (inactive) | 0.986 (inactive) | 0.922 (inactive)
CC1CC(OC(=O)C(O)c2ccccc2)CC(C)(C)C1 (stereo not drawn) [Cyclandelate] (20 µM) | 0.937 | 1.02 | 1.04 | 1.02 | 0.997 (inactive) | 1.04 (inactive) | 1.03 (inactive) | 0.959 (inactive) | 1.02 (inactive) | 1.02 (inactive) | 1.01 (inactive) | 1.03 (inactive)
c1ccc(CC2=NCCN2)cc1 [Tolazoline hydrochloride] (20 µM) | 1.05 | 1 | 0.977 | 0.841 | 1.07 (inactive) | 0.962 (inactive) | 0.996 (inactive) | 0.996 (inactive) | 1.02 (inactive) | 1.06 (inactive) | 0.99 (inactive) | 1 (inactive)
CCCCOc1cc(C(=O)OCCN(CC)CC)ccc1N [Benoxinate hydrochloride] (20 µM) | 1.06 | 0.951 | 0.988 | 1.01 | 1.05 (inactive) | 0.997 (inactive) | 1.04 (inactive) | 0.973 (inactive) | 1.01 (inactive) | 0.978 (inactive) | 0.998 (inactive) | 1.04 (inactive)
O=C(O)Cc1sc(-c2ccccc2)nc1-c1ccc(Cl)cc1 [Fentiazac] (20 µM) | 1.09 | 1.06 | 1.06 | 0.808 | 0.945 (inactive) | 0.999 (inactive) | 0.966 (inactive) | 1.04 (inactive) | 0.971 (inactive) | 0.966 (inactive) | 1.03 (inactive) | 1.06 (inactive)
CC(=O)N1CCN(c2ccc(OCC3COC(Cn4ccnc4)(c4ccc(Cl)cc4Cl)O3)cc2)CC1 (stereo not drawn) [Ketoconazole] (20 µM) | 1.17 | 0.988 | 1 | 0.945 | 0.927 (inactive) | 1.03 (inactive) | 0.984 (inactive) | 1.04 (inactive) | 0.979 (inactive) | 1.02 (inactive) | 0.994 (inactive) | 0.937 (inactive)
COC(=O)[C@H](c1ccccc1Cl)N1CCc2sccc2C1 [Clopidogrel] (20 µM) | 1.01 | 1.25 | 0.982 | 0.969 | 1.06 (inactive) | 0.986 (inactive) | 0.963 (inactive) | 1.23 (inactive) | 1.02 (inactive) | 0.975 (inactive) | 0.996 (inactive) | 0.941 (inactive)
CC(C)COC(=O)OCN1C(=O)CN(CCN2CC(=O)N(COC(=O)OCC(C)C)C(=O)C2)CC1=O [Sobuzoxane] (20 µM) | 0.986 | 0.991 | 1.03 | 1.09 | 1 (inactive) | 1.03 (inactive) | 1.03 (inactive) | 0.986 (inactive) | 0.996 (inactive) | 0.988 (inactive) | 1 (inactive) | 1.05 (inactive)
CCCC(=O)Nc1ncnc2c1ncn2[C@@H]1O[C@@H]2COP(=O)(O)O[C@H]2[C@H]1OC(=O)CCC [Bucladesine sodium salt] (20 µM) | 0.934 | 1.16 | 1.04 | 0.964 | 0.931 (inactive) | 0.976 (inactive) | 0.984 (inactive) | 1.06 (inactive) | 0.983 (inactive) | 1 (inactive) | 1.01 (inactive) | 0.975 (inactive)
CCCCCOC(=O)Nc1nc(=O)n([C@@H]2O[C@H](C)[C@@H](O)[C@H]2O)cc1F [Capecitabine] (20 µM) | 1.12 | 0.991 | 1.07 | 0.98 | 0.921 (inactive) | 0.982 (inactive) | 1.03 (inactive) | 0.993 (inactive) | 0.99 (inactive) | 1.01 (inactive) | 1 (inactive) | 1.06 (inactive)
O=S(=O)([O-])NC1CCCCC1.[Na+] [Sodium cyclamate] (50 µM) | 1.01 | 1.02 | 0.974 | 1.03 | 1.04 (inactive) | 1.01 (inactive) | 1.01 (inactive) | 1.03 (inactive) | 1.02 (inactive) | 1.05 (inactive) | 1 (inactive) | 1.02 (inactive)
C[N+](C)(C)C[C@H](O)CC(=O)[O-] [Levocarnitine] (20 µM) | 0.997 | 1 | 0.994 | 0.966 | 1.04 (inactive) | 0.955 (inactive) | 1.07 (inactive) | 1.02 (inactive) | 1.03 (inactive) | 0.929 (inactive) | 1.09 (inactive) | 1.22 (inactive)
Clc1ccc(C(c2ccccc2Cl)C(Cl)Cl)cc1 (stereo not drawn) [Mitotane] (20 µM) | 1.01 | 1.04 | 1.03 | 1.34 | 1.01 (inactive) | 0.997 (inactive) | 1.01 (inactive) | 1.03 (inactive) | 1 (inactive) | 1.03 (inactive) | 1.01 (inactive) | 1.03 (inactive)
CNCc1cc(-c2ccccc2F)n(S(=O)(=O)c2cccnc2)c1 [Vonoprazan] (20 µM) | 1.08 | 0.967 | 0.975 | 1.04 | 1.04 (inactive) | 1 (inactive) | 1.02 (inactive) | 0.503 (inactive) | 1 (inactive) | 0.483 (inactive) | 0.982 (inactive) | 0.999 (inactive)
CC(C)CC(=O)N[C@H](C(=O)N[C@H](C(=O)N[C@@H](CC(C)C)[C@@H](O)CC(=O)N[C@@H](C)C(=O)N[C@@H](CC(C)C)[C@@H](O)CC(=O)O)C(C)C)C(C)C [Pepstatin A] (20 µM) | 1.1 | 1 | 1 | 1.06 | 1.02 (inactive) | 1.06 (inactive) | 1.05 (inactive) | 0.953 (inactive) | 1.01 (inactive) | 0.961 (inactive) | 0.999 (inactive) | 1.06 (inactive)
Cc1cn(-c2cc(NC(=O)c3ccc(C)c(Nc4nccc(-c5cccnc5)n4)c3)cc(C(F)(F)F)c2)cn1 [Nilotinib] (20 µM) | 0.888 | 1.07 | 1.11 | 1.02 | 0.924 (inactive) | 1.06 (inactive) | 0.879 (inactive) | 1 (inactive) | 1.01 (inactive) | 0.967 (inactive) | 1.01 (inactive) | 0.897 (inactive)
Cc1cc(CC(=O)O)n(C)c1C(=O)c1ccc(Cl)cc1 [Zomepirac sodium salt] (20 µM) | 1.21 | 0.969 | 0.981 | 1.13 | 1.05 (inactive) | 0.971 (inactive) | 0.972 (inactive) | 1.04 (inactive) | 1.01 (inactive) | 1.01 (inactive) | 0.984 (inactive) | 0.968 (inactive)
CCOC(=O)[C@H](CCc1ccccc1)N[C@@H](C)C(=O)N1[C@H](C(=O)O)C[C@H]2CCCC[C@@H]21 [Trandolapril] (20 µM) | 0.941 | 1.05 | 1.02 | 1.01 | 0.994 (inactive) | 0.989 (inactive) | 1.02 (inactive) | 1.08 (inactive) | 1 (inactive) | 0.978 (inactive) | 0.991 (inactive) | 1.02 (inactive)
CC(=O)Nc1cccc(O)c1 [Metacetamol] (20 µM) | 0.961 | 1.03 | 1.01 | 0.966 | 1.01 (inactive) | 0.941 (inactive) | 0.999 (inactive) | 1.02 (inactive) | 0.992 (inactive) | 1 (inactive) | 0.988 (inactive) | 0.962 (inactive)
c1ccc2c(c1)CCCC2C1=NCCN1 (stereo not drawn) [Tetrahydrozoline hydrochloride] (20 µM) | 0.99 | 0.997 | 1.01 | 0.897 | 0.99 (inactive) | 1.01 (inactive) | 0.993 (inactive) | 1.04 (inactive) | 0.992 (inactive) | 0.966 (inactive) | 1 (inactive) | 1.01 (inactive)
COc1cc(C)c(/C=C/C(C)=C/C=C/C(C)=C/C(=O)O)c(C)c1C [Acitretin] (20 µM) | 0.986 | 1.1 | 1.02 | 1.09 | 0.97 (inactive) | 0.967 (inactive) | 0.962 (inactive) | 1.18 (inactive) | 0.996 (inactive) | 0.971 (inactive) | 1.01 (inactive) | 0.99 (inactive)
